{
  "source": "the OligoGym collection",
  "data": [
    {"target": "NPC1L1", "assay": "pooled miR-30 sensor sort-seq; sequence = guide strand", "conditions": "shRNA", "values": [
      {"sequence": "TTGGAGAGTGTCATGAGGCTTC", "sensor-assay potency score (higher = more potent)": -0.0939},
      {"sequence": "TTGTCAGCTGTGGAGACTCGGG", "sensor-assay potency score (higher = more potent)": -1.23},
      {"sequence": "TTGTGATAGGCCATGAACCTGG", "sensor-assay potency score (higher = more potent)": -0.611},
      {"sequence": "TTATGGAACTGCTCCACCGAGG", "sensor-assay potency score (higher = more potent)": -0.788},
      {"sequence": "TTGATAGAACCTTCAAAGCTGT", "sensor-assay potency score (higher = more potent)": -0.451},
      {"sequence": "TTGATCTCGTCTTCCAGAGAGC", "sensor-assay potency score (higher = more potent)": -1.19},
      {"sequence": "TTGTTGGGCAAGAAGTTGCTGA", "sensor-assay potency score (higher = more potent)": -0.757},
      {"sequence": "TTGGAGTCCACCATCACTCGGC", "sensor-assay potency score (higher = more potent)": 0.203},
      {"sequence": "TAAAACACATTGGTGATCGTGT", "sensor-assay potency score (higher = more potent)": 0.009},
      {"sequence": "TTGGTGATCGACAGACTCGCTT", "sensor-assay potency score (higher = more potent)": 0.12},
      {"sequence": "TTGGGGTCCACCATCTTGCTTT", "sensor-assay potency score (higher = more potent)": -0.775},
      {"sequence": "TTGTGTAAGGCTCACTCTGGGC", "sensor-assay potency score (higher = more potent)": -1.01}
    ]},
    {"target": "NPEPL1", "assay": "pooled miR-30 sensor sort-seq; sequence = guide strand", "conditions": "shRNA", "values": [
      {"sequence": "TTGCAAGCATAGGACACGCCAT", "sensor-assay potency score (higher = more potent)": -0.766},
      {"sequence": "TTCGCTAAGCACTGCAATGTGG", "sensor-assay potency score (higher = more potent)": -0.589},
      {"sequence": "TCGGTGTTCATCTCATTGCAGG", "sensor-assay potency score (higher = more potent)": -1.16},
      {"sequence": "TCGCTCACCAGCATGCACCGGT", "sensor-assay potency score (higher = more potent)": -0.443},
      {"sequence": "TTGATTTCCACCGTCTTCCCTG", "sensor-assay potency score (higher = more potent)": -0.0975},
      {"sequence": "TTGTCTTTGAAACCCTGCTTGA", "sensor-assay potency score (higher = more potent)": -0.575},
      {"sequence": "TCGCAGACCATCACAATGCAGC", "sensor-assay potency score (higher = more potent)": -1.2},
      {"sequence": "TAGAGGGGACAGCTGTCCGTGG", "sensor-assay potency score (higher = more potent)": -0.837},
      {"sequence": "TTCATGTCCGCCACAGCTGAGG", "sensor-assay potency score (higher = more potent)": -1.03}
    ]},
    {"target": "NPR1", "assay": "pooled miR-30 sensor sort-seq; sequence = guide strand", "conditions": "shRNA", "values": [
      {"sequence": "TTAGACTCCATTCTTGAGGCTG", "sensor-assay potency score (higher = more potent)": 0.316},
      {"sequence": "TAGACTCCATTCTTGAGGCTGT", "sensor-assay potency score (higher = more potent)": 0.414},
      {"sequence": "TTCTCCAGCTGCATCTTCCTGT", "sensor-assay potency score (higher = more potent)": -0.0836},
      {"sequence": "TTGTCCAGGATGTTGCTGCTGT", "sensor-assay potency score (higher = more potent)": -0.0226},
      {"sequence": "TTCGGTTCCACATCCGCTGAGT", "sensor-assay potency score (higher = more potent)": 0.0187},
      {"sequence": "TTGTAGTTCAGTACAACCCTGA", "sensor-assay potency score (higher = more potent)": 0.392},
      {"sequence": "ATACTCGTCCTTGACACCGAAG", "sensor-assay potency score (higher = more potent)": -1.26},
      {"sequence": "TTTCGTGTCAGCTCAATGCGTT", "sensor-assay potency score (higher = more potent)": 0.0994},
      {"sequence": "TATAATATGCTGTCTTGGCAAA", "sensor-assay potency score (higher = more potent)": -1.35},
      {"sequence": "TTCCTGTATATGAAGAAGGAGA", "sensor-assay potency score (higher = more potent)": -1.29},
      {"sequence": "TCATTGGTGAGTGAGTACCGGA", "sensor-assay potency score (higher = more potent)": -1.01}
    ]},
    {"target": "NPSR1", "assay": "pooled miR-30 sensor sort-seq; sequence = guide strand", "conditions": "shRNA", "values": [
      {"sequence": "TTTGAGATGAGTCCTCGGTTAT", "sensor-assay potency score (higher = more potent)": -1.18},
      {"sequence": "TTGGACAGTGTCCTCTTCCCAA", "sensor-assay potency score (higher = more potent)": -1.13},
      {"sequence": "TAGCGCAGCCTCCTGGAGCTGA", "sensor-assay potency score (higher = more potent)": -0.612},
      {"sequence": "TTAAAGGAGTAGTAGAAGGAAC", "sensor-assay potency score (higher = more potent)": -1.01},
      {"sequence": "TACCCTTCCAGTTCTCTCGTTG", "sensor-assay potency score (higher = more potent)": 0.107},
      {"sequence": "TTTGCCTTTGAGATGAGTCCTC", "sensor-assay potency score (higher = more potent)": 0.0754},
      {"sequence": "TGAATCGCCAATTAATATCTGT", "sensor-assay potency score (higher = more potent)": -0.0374}
    ]}
  ]
}
